# Reference: PubChem BioAssay AID2099 (Broad Institute, 2009)
# About 230 (0.07%) of roughly 330,000 compounds were called active. Only a selection was taken, and actives are over-represented in it overall. A number with no mark means an inactive call.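 Rule for the calls: active = more than half of a compound's replicate wells show inhibition beyond 50%, single wells judged on their own value; inconclusive = some, but no more than half, of replicates pass 50% inhibition; inactive = no replicate passes 50% inhibition.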
# Target: Lysine-specific demethylase 4C (Homo sapiens) (UniProt Q9H3R0)
# Test: JMJD2C H3K9me3 demethylation blockers – biochemical, fluorescence, DELFIA europium, primary screen (AID 2099);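 note: signal counts dimethyl H3K9 product captured on neutravidin plate; 0% = median of DMSO wells and 100% = 0.3 times that DMSO median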
# Settings: GST-JMJD2C(1-420) H3K9me3 demethylation, at 2.35 µM, active compounds read high
# Chain of Lysine-specific demethylase 4C (Homo sapiens) (Q9H3R0 1-420 limits assumed): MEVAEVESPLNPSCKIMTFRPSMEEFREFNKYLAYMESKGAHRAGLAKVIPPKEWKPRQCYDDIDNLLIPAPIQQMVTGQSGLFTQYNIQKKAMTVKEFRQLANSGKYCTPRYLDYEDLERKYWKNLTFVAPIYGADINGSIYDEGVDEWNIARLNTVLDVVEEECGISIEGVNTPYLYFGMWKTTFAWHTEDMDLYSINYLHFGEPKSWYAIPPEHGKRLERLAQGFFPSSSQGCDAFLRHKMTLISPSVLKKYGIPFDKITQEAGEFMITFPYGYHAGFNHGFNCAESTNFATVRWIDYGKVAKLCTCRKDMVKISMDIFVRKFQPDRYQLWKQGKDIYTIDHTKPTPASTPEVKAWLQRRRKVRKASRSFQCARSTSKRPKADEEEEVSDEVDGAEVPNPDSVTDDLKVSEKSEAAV
row,SMILES,inhibition
1,COc1ccc(CN2CCN(c3ccccc3F)CC2)c(OC)c1,2.07%
2,NCC(O)c1ccc(O)cc1 (stereo not given),4.95%
3,O=C1N=c2ccccc2=C/C1=C\c1c(O)[nH]c(=S)[nH]c1=O,0.999%
4,O=c1[nH]c(O)c(C=Nc2cc(F)cc(F)c2)c(=O)[nH]1,8.75%
5,Cc1ccc2c(c1)=C/C(=C\c1c(O)[nH]c(=O)[nH]c1=O)C(=O)N=2,68.2% (active)
